Laboratory results as given in PubChem BioAssay (NCI).
Compounds without any hit were thinned out: in the full panel of roughly 83,000, 20% have a hit.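 Compound tested at a single concentration for 48 hours in 96-well plates; a percent growth value below 10 was scored as active.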 The source made the active and inactive calls.

tested on: HL-60(TB) leukemia; test: NCI-60 one-dose screen, 48 h (100 = growth as untreated, 0 = no growth, -100 = all killed); conditions: 10 µM unless noted

| SMILES | growth |
| --- | --- |
| Oc1ccc(C(c2ccc(O)cc2)C(Cl)(Cl)Cl)cc1 | 68.1% (inactive) |
| CN1c2ccccc2C(C)(C)C12C=Cc1cc(O)ccc1O2 (configuration not stated) | -30.1% (active) |
| CC1(C)OC(=O)C(c2ccsc2)C(=O)O1 | 112% (inactive) |
| CCN(CC)CCCCCCNc1cc(OC)c(Cl)c2cccnc12 | 119% (inactive) |
| COc1ccc(/C=C2\NC(=O)NC2=O)cc1O | 102% (inactive) |
| CC(=O)Oc1cc(OC(C)=O)c2ccccc2c1OC(C)=O | 23.3% (inactive) |
| NC1(N)C=CC2=C(C=C1)C1(N)C3=C(C=CC(N)(N)C=C3)N2C2(N)C3=C(C=CC(N)(N)C=C3)N1C1=C2C=CC(N)(N)C=C1 | -2.73% (active) |
| O=C(CCl)N1c2ccccc2Sc2ccc3ccccc3c21 | -44.1% (active) |
| CC(C)(C)CC(C)(C)Nc1c(-c2c(O)c3ccccc3oc2=O)nc2sc3ccccc3n12 | 21.6% (inactive) |
| Cn1cc(-c2noc(C(=O)c3cn(C)c4ncc(Br)cc34)n2)c2ccccc21 | 103% (inactive) |
| Cc1cc(NCC(=O)Nc2ccc(-c3nc4ccccc4s3)cc2)no1 | 96.5% (inactive) |
| COc1ccc(-c2cscc2N)cc1 | 18.7% [100 µM] (inactive) |
| CN1CCc2nc3sc(C(N)=O)c(N)c3c(-c3cccs3)c2C1 | 7.35% (active) |
| OCc1ccc(N2CCc3cccc(F)c3C2)cc1Cl | 80.5% [0.1 µM] (inactive) |
| COc1cc(C(=O)/C=C/c2sc(Cl)nc2Cl)cc(OC)c1OC | 23.4% (inactive) |
| CN(C)c1cnccn1 | 90.3% (inactive) |
| O=C(NN=C1CCCCC1)C(=O)NN=C1CCCCC1 | 81.5% (inactive) |
